# Most compounds without a hit are left out; they make up all but 6.1% or so of the library.
# RORg inh = ROR gamma (mouse) transcription inhibition | P51450 | Drosophila S2 Gal4-RORgamma UAS-luciferase reporter, 20 h | Potency, µM (highest dose often 53.6 µM), for the others: at the top dose activity change, negative = inhibition, usual class: inhibitors | 310,000 compounds, 5.4% hits | AID 2551; note: % is set by controls: 0 for no effect and ±100 for the full control effect; nearly all actives have a fitted effect of over 60% in size
# Target sequence (P51450 whole entry, looked up, the tested form may be a part): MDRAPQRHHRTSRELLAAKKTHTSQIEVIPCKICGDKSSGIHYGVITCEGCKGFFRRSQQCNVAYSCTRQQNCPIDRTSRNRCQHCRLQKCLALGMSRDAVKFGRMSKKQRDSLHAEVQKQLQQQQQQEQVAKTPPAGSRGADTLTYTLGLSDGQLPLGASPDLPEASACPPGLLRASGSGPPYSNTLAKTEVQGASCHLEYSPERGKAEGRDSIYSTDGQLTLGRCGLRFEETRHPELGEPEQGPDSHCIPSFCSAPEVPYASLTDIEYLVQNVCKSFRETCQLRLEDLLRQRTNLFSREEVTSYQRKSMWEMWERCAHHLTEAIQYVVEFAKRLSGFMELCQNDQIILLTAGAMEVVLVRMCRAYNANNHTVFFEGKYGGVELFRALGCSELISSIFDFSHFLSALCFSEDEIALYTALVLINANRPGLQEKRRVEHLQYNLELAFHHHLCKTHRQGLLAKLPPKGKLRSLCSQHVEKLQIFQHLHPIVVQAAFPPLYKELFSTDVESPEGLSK
#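 Drosophila Schneider cells stably carrying a metallothionein-driven Gal4 DBD–ROR gamma fusion and a UAS-Photinus luciferase reporter were exposed to compound for 1 hr, then induced with copper sulfate (700 uM final) for 20 hr at ambient temperature before luminescence reading.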
# VP16 counter = counter-screen for ROR gamma inhibitors: Gal4-VP16 reporter. Drosophila S2 Gal4-VP16 UAS-luciferase, luminescence, 20 h. Potency, µM (titrated, usually from 53.6 µM), inactives show at the highest dose activity, negative = inhibition, usual class: inhibitors. 310,000 compounds, 3.5% hits. AID 2546;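 note: Gal4-VP16 expression switched on by copper sulfate through the metallothionein promoter; % is set by controls: 0 for no effect and ±100 for the full control effect; nearly all actives have a fitted effect of over 50% in size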
# HepG2 tox = kills HepG2 cells in TGF-b inhibitor counter-screen | AID 588856 | HepG2 CAGA-GFP viability, ATP luminescence, 18 h | Potency, µM (highest dose often 46.1 µM), for inactives: at the top dose activity change, negative = cytotoxicity, most hits filed as cytotoxic | 410,000 compounds, 0.76% hits
#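 HepG2 CAGA-GFP cells (1000/well, DMEM with 1% FBS) received compound, then TGF-beta at 500 pg/mL final, and were incubated 18 hours at 37 degrees C. Viability was read by CellTiter-Glo luminescence. Media-only wells were set as complete cell-killing and DMSO as no toxicity.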
# S2 tox = viability counter-screen for ATXN expression inhibitors | S2 cells (HEK-293 line with an ATXN2-luciferase reporter) viability, CellTiter-Fluor protease fluorescence, 24 h | Potency, µM (titrated, usually from 56.7 µM), hits mostly cytotoxic | 400,000 compounds, 0.49% hits; note: nearly all actives have a fitted effect of over 40% in size
# TGFb SMAD3 inh = inhibitors of TGF-b signaling | HepG2 CAGA-GFP TGF-b/SMAD3 reporter, GFP fluorescence, 18 h; TGF-beta stimulated, 500 pg/mL final | Potency, µM (doses to about 46.1 µM), without a hit: at the highest dose activity, negative = inhibition, usual class: inhibitors | 410,000 compounds, 1.2% hits | AID 588855; note: % is set by controls: 0 for no effect and ±100 for the full control effect; nearly all actives have a fitted effect of over 65% in size
#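 Using HEPG2 CAGA-GFP reporter cells at 1000 cells/well, we pinned test compounds, stimulated with recombinant TGF-beta (500 pg/mL final) and measured total well GFP after 18 h.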
# ATXN2 expr inh = reduces ATXN2 reporter expression in HEK-293 cells. HEK-293 ATXN2-luciferase reporter, luminescence, 24 h. Potency, µM (highest dose often 57 µM), without a hit: at the highest dose activity change, negative = inhibition, usual class: inhibitors. 360,000 compounds, 0.72% hits. AID 1745845; note: % is set by controls: 0 for no effect and ±100 for the full control effect; nearly all actives have a fitted effect of over 55% in size
#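 qHTS (up to 57 uM final) was run with 24 h compound exposure of reporter cells at 37 °C. Each well was multiplexed: SteadyGlo luminescence measured ATXN2-luciferase expression after a fluorogenic Gly-Phe-AFC viability readout (25 uM final).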
# Starred values were filed as active, the others as inactive; i = inactive; ? = inconclusive; . = no result shown; [ ] = another dose, or the depositor's remark. Calls come from the whole dose curve; as a rule, active = well fitted curve in the direction sought with a large enough effect; inconclusive = small, poorly fitted or top-dose-only effect, or another doubt; inactive = no such curve, though single readings can be large; an effect the other way counts as inactive or inconclusive. Potency is the fitted concentration of half-maximal effect.
SMILES,RORg inh,VP16 counter,HepG2 tox,S2 tox,TGFb SMAD3 inh,ATXN2 expr inh
Cc1cccc(NC(=O)Cn2c(O)c(N=NC(N)=S)c3ccccc32)c1,?,?,-27.9%,i,?,-1.6%
CN(C)c1nc(-c2cccnc2)nc2ccccc12,9.3%,-10.9%,.,.,.,.
O=C(NCC1(N2CCCCC2)CCCC1)c1cnn(-c2nccc(-c3cccs3)n2)c1C1CC1,.,.,.,i,.,.
Cc1sc2nc(CN3CCC(C)CC3)nc(Cl)c2c1C,17.8µM*,3.7%,.,.,.,.
COC(=O)c1ccc(NC(=O)CN(Cc2ccccc2)S(=O)(=O)c2ccc(C)cc2)cc1,.,.,-30.7%,?,-25.1%,-31.0%
COc1ccc(C(=O)Nc2cc(C(=O)c3ccccc3)c(C)oc2=O)cc1,-103.8%,10µM*,-34.6%,i,?,9.3%
C=C[C@](C)(O)CCC1C(=C)CC(OC(C)=O)C2C(C)(C)CCCC12C (some centres undefined),1.12µM*,-17.4%,.,.,.,.
Clc1ccc(Nc2c3c(nc4ncnn24)CCC3)cc1,?,-17.2%,-17.9%,i,?,.
CCNC(=S)NNC(=O)c1cc(CC(C)C)nc2ccccc12,0.398µM*,?,-22.9%,i,-24.4%,-18.0%
CC(=C(CCOC(=O)C(C)C)SSC(CCOC(=O)C(C)C)=C(C)N(C=O)Cc1cnc(C)nc1N)N(C=O)Cc1cnc(C)nc1N,.,.,.,i,.,-15.4%
OCC[N+]1(CCc2ccccc2)CCOCC1,.,.,-26.0%,.,-17.8%,.
CN1C(=O)/C(=C/c2ccccc2OCc2ccccc2)NC1=S,7.08µM*,?,-2.1%,i,?,0.0%
CS(=O)(=O)c1ccc(C(=O)Nc2ccc(N3CCOCC3)cc2)c(Cl)c1,27.8%,-2.1%,2.6%,i,8.2%,-6.4%
Cc1ncc(CO)c2c1Oc1nc(-c3ccccc3Cl)nc(SCc3ccccc3F)c1C2,.,.,-5.0%,i,-19.7%,12.0%
O=C(O)C1NCCc2ccccc21 (centres undefined),-25.0%,3.1%,2.4%,i,-0.6%,13.7%
O=C1C(Cl)=C(NCCc2ccccc2)C(=O)c2ccccc21,.,.,-40.6%,i,?,31.6µM*
Cc1ccc(S(=O)(=O)c2nnn(-c3ccc(F)c(Cl)c3)c2N)cc1,.,.,-34.0%,i,?,-10.7%
CCCNC(=S)Nc1ccc(Oc2ccccc2)cc1,12.6µM*,11.2µM*,-32.9%,i,-2.9%,5.2%
CNc1nc(NCc2ccco2)c2ccccc2n1,.,.,-38.8%,.,2.82µM*,.
CC1(C)Cc2[nH]c(=S)c(C#N)cc2CO1,20µM*,?,-11.5%,i,-0.5%,2.1%
COc1cccc([C@@H]2Oc3ccc(OC)cc3C[C@H]2OC(=O)Nc2ccc(OC(F)F)cc2)c1,?,1.1%,.,.,.,.
O=C(Nc1ccc2[nH]c(=O)[nH]c2c1)c1ccc([N+](=O)[O-])o1,.,.,-30.3%,?,11.2µM*,-6.3%
S=c1nccc(-c2ccc(Cl)cc2)[nH]1,2.82µM*,5.01µM*,13.8%,i,-2.3%,10.3%
Oc1ccc(Cl)cc1-c1cc(-c2cccc(Br)c2)n[nH]1,?,0.891µM*,-23.2%,i,-28.8%,8.3%
COc1ccc(OC)c(CNC(=O)CN2CC(C)Sc3ccccc32)c1 (centres undefined),.,.,-12.3%,i,-7.9%,-6.4%
SMILES,RORg inh,VP16 counter,HepG2 tox,S2 tox,TGFb SMAD3 inh,ATXN2 expr inh
CC(/C=N/NC(=O)c1cc(-c2ccncc2)nc2ccccc12)=C\c1ccco1,-0.2%,29.0%,-6.2%,i,?,-6.6%
O=C1c2ccccc2C(=O)N1Cc1ccc2c(c1)OCO2,3.3%,7.6%,-27.9%,i,-3.6%,-10.2%
COc1ccc(OC)c(-n2c(-c3ccc(C)cc3)n[nH]c2=S)c1,3.98µM*,?,3.1%,i,-8.9%,-2.8%
CCN1CCCC1CNC(=O)c1cnn(-c2nccc(-c3cccs3)n2)c1C(C)C (centres undefined),.,.,.,i,.,.
CCc1ccc(NC(=O)c2ccc3c(O)c(S(=O)(=O)c4ccc(Cl)cc4)c(=O)[nH]c3c2)cc1,.,.,2.8%,.,6.3%,.
CC(C)Oc1ccccc1C1C=C(C(=O)O)Nc2ncnn21 (centres undefined),.,.,-37.9%,i,-23.7%,0.6%
COc1ccc(-c2cc(NC=O)c3ncc(-c4cccc(C(=O)NCCN(C)C)c4)n3c2)cc1,.,.,-25.0%,i,?,?
O=C(N/N=C/c1ccc(-c2cccc(C(F)(F)F)c2)o1)c1ccccc1Br,11.2µM*,-90.9%,-15.1%,?,20µM*,-15.6%
COc1ccc(NC(=S)NNC(=O)CCn2cc([N+](=O)[O-])cn2)cc1,-42.8%,-0.1%[10 µM],-8.9%,i,-17.2%,-7.5%
CC(C)C1S/C(=N/N=C/c2cccs2)NC1=O (centres undefined),0.316µM*,0.891µM*,-10.4%,i,-3.1%,12.3%
CCOC(=O)C(=O)N(Nc1ccccc1C)c1ccccc1C,2.82µM*,?,-1.6%,i,-14.5%,.
O=C(Nc1nnc(C2=COCCO2)o1)c1ccc(Cc2ccccc2)cc1,0.631µM*,3.16µM*,-23.6%,i,21.4%,-15.1%
O=C(CNC(=O)c1nc[nH]c1C(=O)N1CCNCC1)OCc1ccccc1,.,.,6.3%,i,?,6.0%
CCCNC(=S)NCc1ccc(Cl)cc1,10µM*,-72.5%,-0.3%,i,?,-6.9%
CC(=O)Nc1nc(-c2ccccc2)c(-c2ccccc2)o1,12.6µM*,?,1.9%,i,-1.4%,.
CC1(C)Cc2cccc(OCC(=O)N3CCN(S(=O)(=O)c4ccc(F)cc4)CC3)c2O1,40.4%,0.0%,-7.4%,i,-4.0%,-11.4%
Cc1ccc(NC(=O)C2=C(O)CCn3c2nc2ccccc23)cc1,4.47µM*,5.62µM*,-31.0%,i,-15.1%,0.3%
Cc1cccc(C)c1NC(=O)Cn1nc(C)c2sc3ccccc3c2c1=O,.,.,3.5%,i,13.3%,4.3%
COc1ccc(NC(=O)/C(C#N)=C/c2ccc(-c3ccc(Cl)c(C(=O)O)c3)o2)cc1,11.2µM*,?,-2.6%,i,12.8%,7.4%
N#CC1=C(N)SC(N)=C(C#N)C1C1CC=CCC1 (centres undefined),15.8µM*,?,-13.0%,i,0.2%,5.8%
CCOC(=O)c1c(C)oc2ccc(N(C(C)=O)S(=O)(=O)c3c(C)cc(C)cc3C)cc12,.,.,-9.7%,i,7.2%,-4.7%
CC(C)(C)C1CCC(=NNc2ncc(C(F)(F)F)cc2Cl)CC1 (centres undefined),28.2µM*,11.2µM*,-44.1%,i,?,-17.4%
COc1cc(NS(=O)(=O)c2ccc(N/C=C(\C=O)c3nc4ccccc4o3)cc2)nc(OC)n1,8.91µM*,?,-7.1%,i,10.0%,-23.9%
